In PubChem BioAssay (EPA / NIEHS):
Results filed as inconclusive are left out. The source made the active and inactive calls. How the source made its calls, unless noted: active means hit-call score of the fitted dose curve at least 0.9, where 1 is the maximum; inconclusive means response in the unintended direction; inactive means score below 0.9.

Key:
PGR (gene 5241) [1] = target: PGR (gene 5241) (UniProt P06401); experiment: TOX21_PR_BLA_Followup_Antagonist_ratio: Tox21 HEK293 Progesterone Receptor (PR) Antagonism Beta-lactamase Follow-Up Assay, Ratio (AID 2283934);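 further: PR-UAS-bla HEK293T cells stimulated with 1 nM R5020 agonist for 16 hr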
Sequence of PGR (gene 5241) (P06401 whole entry, looked up): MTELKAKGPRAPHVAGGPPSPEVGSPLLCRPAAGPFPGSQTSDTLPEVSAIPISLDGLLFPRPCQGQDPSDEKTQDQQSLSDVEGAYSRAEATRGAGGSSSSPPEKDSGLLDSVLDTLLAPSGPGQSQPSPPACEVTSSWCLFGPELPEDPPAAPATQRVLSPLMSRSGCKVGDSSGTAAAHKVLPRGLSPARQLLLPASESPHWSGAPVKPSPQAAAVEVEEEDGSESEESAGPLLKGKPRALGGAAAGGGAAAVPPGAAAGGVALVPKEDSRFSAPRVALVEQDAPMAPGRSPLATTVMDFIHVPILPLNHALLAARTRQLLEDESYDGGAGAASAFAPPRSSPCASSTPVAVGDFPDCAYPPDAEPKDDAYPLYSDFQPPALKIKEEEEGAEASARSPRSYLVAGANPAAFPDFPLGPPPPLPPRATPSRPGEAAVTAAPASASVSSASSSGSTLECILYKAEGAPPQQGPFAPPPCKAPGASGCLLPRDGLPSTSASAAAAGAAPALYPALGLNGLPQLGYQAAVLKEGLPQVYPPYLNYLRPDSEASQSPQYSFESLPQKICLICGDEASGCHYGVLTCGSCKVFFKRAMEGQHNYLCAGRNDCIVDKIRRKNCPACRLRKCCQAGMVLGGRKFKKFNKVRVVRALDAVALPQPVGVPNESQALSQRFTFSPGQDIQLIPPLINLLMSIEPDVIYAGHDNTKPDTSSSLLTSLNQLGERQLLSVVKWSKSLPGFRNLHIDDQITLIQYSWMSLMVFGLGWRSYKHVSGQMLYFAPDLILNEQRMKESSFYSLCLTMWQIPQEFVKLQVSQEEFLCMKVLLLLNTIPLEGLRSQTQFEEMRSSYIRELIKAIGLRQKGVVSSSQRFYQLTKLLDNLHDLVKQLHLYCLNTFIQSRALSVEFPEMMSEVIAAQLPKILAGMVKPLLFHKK
Method in brief: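 Measured in PR-UAS-bla HEK293T cells co-treated with compound and 1 nM promegestone for 16 hr; beta-lactamase ratio read after 2 h FRET substrate loading, with parallel CellTiter-Glo cytotoxicity.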

[2] = TOX21_PR_BLA_Followup_Agonist_viability: Viability Assessment in the Tox21 HEK293 Progesterone Receptor (PR) Agonism Beta-lactamase Follow-Up Assay (AID 2283935);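 further: signal loss means lower viability so actives are cytotoxic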
Method in brief: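 Viability is read as CellTiter-Glo luminescence, where loss of signal indicates cytotoxicity. The cells are PR-UAS-bla HEK293T given compounds for 16 hr at 37C and 5% CO2, in the same wells used for the bla readout.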

[3] = TOX21_PR_BLA_Followup_Antagonist_viability: Viability Assessment in the Tox21 HEK293 Progesterone Receptor (PR) Antagonism Beta-lactamase Follow-Up Assay (AID 2283936);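 further: cells exposed to compound with R5020 agonist for 16 h; hits lower the luminescence signal meaning cytotoxicity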
Method in brief: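 PR-UAS-bla HEK293T cells in medium with 2% charcoal-stripped FBS were treated with compounds plus R5020 for 16 hr at 37C. After the beta-lactamase read, CellTiter-Glo was added to the same wells and luminescence read after 30 min at room temperature.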

PGR (gene 5241) [4] = target: PGR (gene 5241) (UniProt P06401); experiment: TOX21_PR_LUC_Followup_Antagonist: Tox21 HEK293 Progesterone Receptor (PR) Antagonism Luciferase Follow-Up Assay (AID 2283938);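 further: curve fitted upward as signal gain over DMSO baseline despite antagonist label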
Method in brief: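 Luciferase reporter in HEK293-PR-A-luc cells: 16 h compound treatment at 37C, ONE-Glo luminescence detection, DMSO as negative control and baseline.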

[5] = CEETOX_H295R_PROG_noMTC: CeeTox H295R High-throughput Steroidogenesis Assay for Progesterone (PROG), maximum tolerated concentration (MTC) filtered results only (AID 2283920; active means hit-call score of the fitted dose curve at least 0.9, where 1 is the maximum; inactive means score below 0.9); conditions: actives raise or lower the signal
Method in brief: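 Progesterone secreted into medium was measured by HPLC-MS/MS after MTBE extraction, following 48 h chemical exposure (0.1% DMSO) of forskolin-prestimulated (10 uM, 48 h) H295R adrenal cells. Gain or loss fitted against DMSO; no MTC filtering.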

[6] = TOX21_PR_LUC_Followup_Antagonist_viability: Viability Assessment in the Tox21 HEK293 Progesterone Receptor (PR) Antagonism Luciferase Follow-Up Assay (AID 2283940)
Method in brief: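 Loss of CellTiter-Glo ATP signal indicates cytotoxicity in HEK293-PR-A-luc cells grown in 10% charcoal-stripped FBS medium, seeded 3,000 per well and incubated 16 h with compound at 37C.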

[7] = target: Thyroid hormone receptor alpha (Rattus norvegicus) + Thyroid hormone receptor beta (Rattus norvegicus) (UniProt P18113+P63059); experiment: TOX21_TR_LUC_GH3_Agonist_Followup: Tox21 GH3 Thyroid Hormone Receptor Agonism Luciferase Follow-Up Assay (AID 2283939)
Sequence of Thyroid hormone receptor alpha (Rattus norvegicus) + Thyroid hormone receptor beta (Rattus norvegicus) (P63059 whole entry, looked up): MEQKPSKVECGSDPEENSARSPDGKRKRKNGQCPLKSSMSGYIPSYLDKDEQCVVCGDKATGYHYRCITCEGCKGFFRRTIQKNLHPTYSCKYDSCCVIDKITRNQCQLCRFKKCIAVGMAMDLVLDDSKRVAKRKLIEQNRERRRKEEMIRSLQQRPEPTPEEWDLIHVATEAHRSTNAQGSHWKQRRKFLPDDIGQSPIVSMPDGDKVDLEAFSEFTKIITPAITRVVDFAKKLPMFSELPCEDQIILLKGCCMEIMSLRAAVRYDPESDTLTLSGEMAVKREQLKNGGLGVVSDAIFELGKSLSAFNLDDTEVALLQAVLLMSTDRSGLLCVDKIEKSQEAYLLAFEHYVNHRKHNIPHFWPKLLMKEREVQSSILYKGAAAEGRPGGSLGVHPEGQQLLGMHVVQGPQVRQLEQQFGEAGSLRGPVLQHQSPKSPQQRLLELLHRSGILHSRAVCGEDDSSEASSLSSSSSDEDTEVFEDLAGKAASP
Sequence of Thyroid hormone receptor alpha (Rattus norvegicus) + Thyroid hormone receptor beta (Rattus norvegicus) (P18113 whole entry, looked up): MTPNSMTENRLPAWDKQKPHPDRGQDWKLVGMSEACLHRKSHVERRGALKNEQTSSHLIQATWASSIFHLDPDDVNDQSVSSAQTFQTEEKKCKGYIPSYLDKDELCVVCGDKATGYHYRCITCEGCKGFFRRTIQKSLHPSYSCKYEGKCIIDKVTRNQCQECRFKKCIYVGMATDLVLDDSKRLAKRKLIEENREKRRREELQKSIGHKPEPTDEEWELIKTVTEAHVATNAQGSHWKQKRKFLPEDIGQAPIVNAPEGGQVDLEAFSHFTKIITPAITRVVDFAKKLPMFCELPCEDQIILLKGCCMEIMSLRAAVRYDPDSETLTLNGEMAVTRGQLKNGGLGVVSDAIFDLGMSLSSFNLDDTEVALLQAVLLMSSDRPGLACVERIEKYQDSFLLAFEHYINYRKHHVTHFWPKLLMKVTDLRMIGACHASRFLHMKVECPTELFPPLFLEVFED
Method in brief: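 Agonist-mode confirmatory run: 15 concentrations (5 nM to 92 uM final) on GH3 rat pituitary cells, 24 h at 37C/5% CO2, T3 as positive control. Luminescence read with ONE-Glo after 30 min.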

[8] = CEETOX_H295R_ESTRADIOL_noMTC: CeeTox H295R High-throughput Steroidogenesis Assay for Estradiol, maximum tolerated concentration (MTC) filtered results only (AID 2283919; active means hit-call score of the fitted dose curve at least 0.9, where 1 is the maximum; inactive means score below 0.9); conditions: actives raise or lower the signal
Experimental: CEETOX_H295R is a cell-based, multiplexed-readout assay that uses H295R, a human adrenal gland cell line, with measurements taken at 48 hours after chemical dosing in a 96-well plate.CEETOX_H295R_ESTRADIOL_noMTC is one of 12 assay component(s) measured or calculated from the CEETOX_H295R assay (11 hormones and 1 viability assay). It is designed to make measurements of hormone induction, a form of inducible reporter, as detected with absorbance signals by HPLC-MS-MS technology. The concentrations for these components have not been pre-filtered for the maximum tolerated concentration (MTC) based on the MTT assay (_noMTC).Data from the assay component CEETOX_H295R_ESTRADIOL_noMTC was analyzed into 1 assay endpoint. This assay endpoint, CEETOX_H295R_ESTRADIOL_noMTC, was analyzed with bidirectional fitting relative to DMSO as the negative control and baseline of activity. […]
Cell culture and media preparation procedures were conducted in accordance with OECD Test No. 456 guidelines, with minor modifications. […] For steroid quantification, media samples were shipped to OpAns, LLC (Durham, NC) on dry ice, and samples were thawed to room temperature prior to liquid-liquid extraction. […] Steroid hormones were separated by HPLC, eluted using a reverse phase C18 gradient with electrospray positive ionization, followed by quantification by tandem mass spectrometry (MS/MS). […]

[9] = CEETOX_H295R_ESTRONE_noMTC: CeeTox H295R High-throughput Steroidogenesis Assay for Estrone, maximum tolerated concentration (MTC) filtered results only (AID 2283921; active means hit-call score of the fitted dose curve at least 0.9, where 1 is the maximum; inactive means score below 0.9); conditions: actives raise or lower the signal
Method in brief: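 Estrone in spent medium, quantified by tandem MS following dansyl chloride derivatization, after 48 h chemical exposure (0.1% DMSO) of forskolin-prestimulated (10 uM, 48 h) H295R cells; concentrations not MTC-filtered, bidirectional fit against DMSO.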

PGR (gene 5241) [10] = target: PGR (gene 5241) (UniProt P06401); experiment: TOX21_PR_LUC_Followup_Agonist: Tox21 HEK293 Progesterone Receptor (PR) Agonism Luciferase Follow-Up Assay (AID 2283937; active means hit-call score of the fitted dose curve at least 0.9, where 1 is the maximum; inactive means score below 0.9)
Method in brief: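 In HEK293 cells stably expressing PR-A with a luciferase reporter, compounds were incubated 16 h at 37C, and induced luminescence was quantified with ONE-Glo, multiplexed with cell viability.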

## Clc1ccc(C(c2ccc(Cl)cc2)C(Cl)Cl)cc1
PGR (gene 5241) [1]
  AC50: 31.5 µM (active)
[2]
  outcome: inactive
[3]
  outcome: inactive
PGR (gene 5241) [4]
  AC50: 33.8 µM (active)

## C=CCc1ccc2c(c1)OCO2
[5]
  outcome: inactive

## O=[N+]([O-])c1ccc(Oc2ccc(Cl)cc2Cl)cc1
PGR (gene 5241) [1]
  AC50: 20.6 µM (active)
[2]
  outcome: inactive
PGR (gene 5241) [4]
  outcome: inactive
[6]
  outcome: inactive

## Brc1ccc(Oc2ccccc2)cc1
[5]
  outcome: inactive

## Cc1ccc(N)cc1
[7]
  outcome: inactive

## CCCCCOC(=O)c1ccccc1C(=O)OCCCCC
[8]
  outcome: inactive
[5]
  outcome: inactive
[9]
  outcome: inactive

## Clc1ccc(C(c2ccc(Cl)cc2)C(Cl)(Cl)Cl)cc1
PGR (gene 5241) [1]
  AC50: 34.8 µM (active)
[2]
  AC50: 84.9 µM (active)
[3]
  outcome: inactive
PGR (gene 5241) [4]
  AC50: 32.5 µM (active)
[6]
  outcome: inactive

## CCCCOC(=O)c1ccccc1C(=O)OCc1ccccc1
[5]
  outcome: inactive
PGR (gene 5241) [1]
  outcome: inactive
[2]
  outcome: inactive
[3]
  outcome: inactive
PGR (gene 5241) [4]
  outcome: inactive
[6]
  outcome: inactive

## CC(C)COC(=O)c1ccccc1C(=O)OCC(C)C
[8]
  outcome: inactive
[5]
  outcome: inactive
[9]
  outcome: inactive

## ClC1=C(Cl)[C@]2(Cl)[C@H]3[C@H]([C@@H]4C=C[C@H]3C4)[C@@]1(Cl)C2(Cl)Cl
PGR (gene 5241) [1]
  AC50: 46.1 µM (active)
[2]
  AC50: 62.6 µM (active)
[3]
  outcome: inactive
PGR (gene 5241) [4]
  AC50: 46.1 µM (active)

## C[C@]12C=CC3=C4CCC(=O)C=C4CC[C@H]3[C@@H]1CC[C@@H]2O
PGR (gene 5241) [1]
  outcome: inactive
[2]
  outcome: inactive
[3]
  outcome: inactive
PGR (gene 5241) [10]
  AC50: 0.00268 µM (active)
PGR (gene 5241) [4]
  outcome: inactive
[6]
  outcome: inactive
